Measurements taken from PubChem BioAssay AID1452 (National Center for Advancing Translational Sciences (NCATS), 2008).
The campaign covered roughly 150,000 compounds. About 190 (0.13%) were called active. About 2% were inconclusive and are not listed. The sample as a whole holds a higher share of actives than the screen did. Unmarked numbers belong to inactive results. Calls come from the whole dose curve; as a rule, active = well fitted inhibition curve with a large enough effect; inconclusive = small, poorly fitted or top-dose-only effect; inactive = flat fitted curve, though single readings scatter.

Target: Polyunsaturated fatty acid lipoxygenase ALOX12 (Homo sapiens) (UniProt P18054)
Experiment: qHTS Assay for Inhibitors of 12-hLO (12-human lipoxygenase); note: nearly all actives have a fitted effect of over 55% in size
Conditions: purified 12-hLO, xylenol orange hydroperoxide absorbance; series mostly up to 57.1 µM; activity change, negative = inhibition: at the top concentration
Excerpt: Assay Provider: Holman, T.R., University of California, Santa Cruz Screening Center PI: Austin, C.P. Screening Center: NIH Chemical Genomics Center [NCGC] Human lipoxygenase 12hLO is a member of the closely related lipoxygenase family of enzymes which catalyze the site-specific oxidation of arachidonic acid to various hormone precursor molecules and as such is a candidate for drug development in a variety of disease areas, such as cancer and inflammation. Inhibition of 12hLO activity was screened by utilizing arachidonic acid as a substrate. The extent of hydroperoxide product formation was measured by a secondary chromogenic reaction in which xylenol orange (XO, Sigma-Aldrich, cat. number 39,818-7) reacts with the ferric ions produced from the reaction between the hydroperoxide and ferrous ions. The Fe(III)-XO complex is characterized with red-shifted absorbance at 560 nm. A purified preparation of human 12hLO was supplied by Professor Ted Holman, University of California, Santa Cruz.
Assay Protocol: Buffer: 25 mM Hepes pH 7.0, 0.01% Triton X-100. Reagents/Controls: Buffer in columns 3 and 4 as negative control (no enzyme). Substrate solution: 40 uM arachidonic acid (Sigma-Aldrich, St. Louis, MO) final concentration dispensed throughout the plate. Enzyme: 150 nM 12hLO final concentration in columns 1, 2, 5-48. Column 1 is neutral (100% activity). Column 2 contained pin-transferred titration of NDGA (nordihidroguaiaretic acid, Sigma-Aldrich, N 5023, top concentration 20 mM in DMSO, then 1:3 dilution in duplicate). (Dilution factor: 23 nL into 4 uL.) Chromogenic detection reagent (divalent iron/xylenol orange, Fe-XO): 200 uM xylenol orange plus 300 uM ferrous ammonium sulfate prepared freshly in 50 mM sulfuric acid. Assay Steps: Three uL of enzyme were dispensed to 1536-well Greiner black clear bottom plates. Compounds and controls (23 nL) were transferred via Kalypsys PinTool. The plates were incubated for 15 min at room temperature, and then 1 uL of substrate solution was added to start the reaction. After room temperature incubation for 30 minutes, 4 uL of Fe-XO solution was added to each well and the plates were incubated for 30 min. The absorbance at 405 and 573 nm were measured using ViewLux (Perkin-Elmer) High-throughput CCD imager and absorbance protocol settings. The 573-to-405 absorbance ratio was used to compute reaction progress.
% is set by controls: 0 for no effect and ±100 for the full control effect; potency is the fitted concentration of half-maximal effect.

Chain of Polyunsaturated fatty acid lipoxygenase ALOX12 (Homo sapiens) (P18054 whole entry, looked up): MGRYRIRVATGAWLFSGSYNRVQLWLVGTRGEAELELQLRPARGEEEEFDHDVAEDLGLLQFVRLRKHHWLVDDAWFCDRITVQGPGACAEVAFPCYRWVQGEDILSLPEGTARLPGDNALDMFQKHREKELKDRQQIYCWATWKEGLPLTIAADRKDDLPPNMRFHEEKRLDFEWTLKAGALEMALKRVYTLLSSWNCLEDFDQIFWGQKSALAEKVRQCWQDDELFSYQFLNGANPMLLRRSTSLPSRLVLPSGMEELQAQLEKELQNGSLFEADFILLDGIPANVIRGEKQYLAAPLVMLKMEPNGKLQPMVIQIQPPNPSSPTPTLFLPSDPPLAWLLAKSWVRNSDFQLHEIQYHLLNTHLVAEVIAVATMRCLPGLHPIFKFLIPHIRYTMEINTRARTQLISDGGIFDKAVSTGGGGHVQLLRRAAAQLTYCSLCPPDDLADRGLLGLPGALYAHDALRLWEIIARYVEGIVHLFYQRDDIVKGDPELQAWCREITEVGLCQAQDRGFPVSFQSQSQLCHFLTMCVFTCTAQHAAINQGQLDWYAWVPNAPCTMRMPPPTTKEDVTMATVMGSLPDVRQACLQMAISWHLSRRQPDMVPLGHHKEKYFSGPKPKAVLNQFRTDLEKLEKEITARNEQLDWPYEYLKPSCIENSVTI

| Compound | activity change, negative = inhibition | Potency |
| --- | --- | --- |
| CCCCC/C=C\C/C=C\CCCCCCCCCC(=O)O | 0.814% |  |
| COCCNC(=O)c1ccc(N2CCC3(CC2)OCCO3)c([N+](=O)[O-])c1 | 3.27% |  |
| CCn1c(=O)cc(SCC(=O)NCCC2=CCCCC2)c2ccccc21 | -12.1% |  |
| S=C(NCc1ccc(Cl)cc1)NC12CC3CC(CC(C3)C1)C2 |  | 22.4 µM (active) |
| COC(=O)CN1C(=S)N(c2ccccc2)C(=O)C1CC(=O)Nc1ccc(Cl)cc1 (stereo unspecified) | -15.2% |  |
| COc1ccc(C(=O)COC(=O)c2ccc3ccccc3n2)cc1 | -2.31% |  |
| NC(=O)C[C@@H]1NC(=O)CNC(=O)c2cc([N+](=O)[O-])cc(I)c2NCCC(C(N)=O)NC1=O (stereo partly specified) | -10.2% |  |
| Cn1cccc1/C=C1\SC(=S)N(NC(=O)c2ccc(Cl)cc2)C1=O | -12.2% |  |
| CC(NC(=O)CCC(=O)N1CCN(S(=O)(=O)c2ccc(Cl)cc2)CC1)c1ccccc1 (stereo unspecified) | -1.88% |  |
| C/C(=C\c1ccccc1)C1NC(=O)c2c(sc3c2CCCC3)N1 (stereo unspecified) | -1.08% |  |
| Cc1cc2oc(=O)cc(-c3ccccc3)c2c(C)c1-c1ccc(OC(F)(F)F)cc1 | -2.23% [at 0.00818 µM] |  |
| CCOC(=O)C1C/C(=C\C(C)=O)c2cccc(C(F)(F)F)c2O1 (stereo unspecified) | -1.22% [at 0.00818 µM] |  |
| Cc1nc(-c2ccccc2)cn2c1nc1ccccc12 | 0.637% |  |
| CC(C)CCN1C(=O)c2ccc(C(=O)Nc3cccc(S(N)(=O)=O)c3)cc2C1=O | 3.13% |  |
| COC(=O)CC1c2ccccc2C(Cc2ccc(OC)cc2)=C(C)N1C(=O)OC (stereo unspecified) | 2.48% [at 11.4 µM] |  |
| N=C1/C(=C/c2cccn2-c2cccc([N+](=O)[O-])c2)C(=O)N=C2SC=CN12 | -1.46% |  |
| C=CC(=O)c1ccc2ccccc2c1 |  | 2.51 µM (active) |
| COc1ccc(-c2nc3c(c4c2C[C@H](c2ccccc2)OC4)CN(S(=O)(=O)c2c(C)noc2C)CC3)c(C)c1 | 1.37% [at 11.4 µM] |  |
| CCN(/N=C/c1ccccc1)c1cc(=O)n(C)c(=O)[nH]1 | 1.89% |  |

| Compound | activity change, negative = inhibition | Potency |
| --- | --- | --- |
| C/C(CC(=O)NC(C)(C)C)=N\NC(=O)c1ccco1 | -1.45% |  |
| Cc1nn(-c2ccccc2)c(C)c1/C=N/NC(=O)CSc1nc2ccccc2c(=O)n1-c1ccccc1 | -0.304% |  |
| COC(=O)c1c(NC(=O)COC(=O)[C@@H](NS(=O)(=O)c2ccccc2)C(C)C)sc2c1CCC2 | -1.84% |  |
| CC(=O)c1ccc2c(ccc3ccccc32)c1 | -1.61% |  |
| NNc1nnc(NN)c2ccccc12 | -2.71% [at 0.00818 µM] |  |
| COc1ccc(-c2nc(-c3ccccc3)oc2Nc2ccc3ccccc3c2)cc1 | -1.22% |  |
| COc1ccc(-n2c(C)cc(C(=O)COC(=O)c3cc(OC)c(OC)cc3NC(=O)c3cccs3)c2C)cc1 | 1.19% |  |
| CC/C=C\C/C=C\C/C=C\C/C=C\C/C=C\C/C=C\CCC(=O)NC(C)C(=O)O (stereo unspecified) | -0.133% |  |
| COCOc1cc(OC)ccc1C(=O)/C=C/c1ccc([N+](=O)[O-])cc1 | 2.11% |  |
| CCCN=C1NC(=O)C(CC(=O)NCCc2ccc(OC)c(OC)c2)S1 (stereo unspecified) | -0.962% |  |
| CCOC(=O)c1c(NC(=O)Cn2nc(C(F)(F)F)cc2C)sc2c1CCC2 | 0.245% |  |
| N#Cc1ccsc1NC(=O)CN1CCN(S(=O)(=O)c2cc(Cl)ccc2Cl)CC1 | -0.442% |  |
| COc1cccc(-c2cc(=O)c3cc(NC(=O)c4ccc(C)cc4)ccc3[nH]2)c1 | 0.685% [at 0.00818 µM] |  |
| Cc1cc(N2CCOCC2)nc(-c2ccc(Br)cc2)n1 | 1.56% |  |
| CCOC(=O)c1ccccc1N1C(=O)C2Sc3[nH]c(=O)sc3C(/C=C/c3ccccc3)C2C1=O (stereo unspecified) | -26% |  |
| CC(C)CN(C(=O)CN1CCN(S(=O)(=O)c2ccccc2)CC1)c1c(N)n(CC(C)C)c(=O)[nH]c1=O | 3.56% |  |
| Cc1cccc([C@H]2[C@@H]3C=CC[C@@H](C)[C@@H]3C(=O)N2Cc2ccccc2)c1 | -6.11% [at 0.00818 µM] |  |
| CCCCC/C=C\C/C=C\CCCCCCCCCC(=O)NCC(=O)O | 0.691% |  |
| CCCCC/C=C\C[C@H](O)/C=C/C=C/C=C/[C@@H](O)CCCC(=O)O | 4.92% |  |

| Compound | activity change, negative = inhibition | Potency |
| --- | --- | --- |
| CC(=O)NNC1=Nc2ccccc2N(C)C(C)C1 (stereo unspecified) | 1.24% |  |
| Cc1ccccc1-c1ccc(C(=O)O)s1 | 1.22% [at 0.00818 µM] |  |
| O=C(COC(=O)c1c2c(nc3ccccc13)/C(=C\c1cccs1)CCC2)Nc1ccccc1Cl | -2.57% |  |
| COc1ccc(-c2nnc(SC(C)C#N)o2)cc1 (stereo unspecified) | -9.79% |  |
| CC(=O)CC(c1ccccc1)C1C(=O)Oc2ccccc2C1=O (stereo unspecified) | -0.392% [at 0.00818 µM] |  |
| COc1ccccc1N=Cc1c(O)c2ccccc2oc1=O | 0.0273% |  |
| COc1ccccc1OCC(=O)OCn1c(SC)nnc(C)c1=O | -0.32% |  |
| C=CCNC(=S)N/N=C/c1ccc(OCc2ccccc2)cc1 | -3.94% |  |
| CCCCCCCC1=Cc2ccc(F)cc2C(C(C(=O)OC)C(=O)OC)N1C(=O)OC (stereo unspecified) | 0.612% [at 11.4 µM] |  |
| CCCCCCCC[C@@H](O)/C=C/C=C/C=C\[C@@H](O)CCCC(=O)O | -1.41% |  |
| CC(C)(C)OC(=O)NCCCCC1=CC2=CC(=O)C(C)(OC(=O)c3cccs3)C(=O)C2=CO1 (stereo unspecified) | -3.09% |  |
| COC(=O)CCCC1=CC2=C(c3ccccc3)C(=O)C(C)(OC(=O)C3CCCC3)C(=O)C2=CN1c1ccc(OC)cc1 (stereo unspecified) | -9.71% [at 11.4 µM] |  |
| COc1ccc(-c2cc(C(F)(F)F)nc(SCC(=O)Nc3ccc4c(c3)OCO4)n2)cc1OC | -2.21% |  |
| COc1cc(OC)c2c(-c3cccc(-c4cccc(N)c4)c3)cc(=O)oc2c1 | -1.39% [at 0.00818 µM] |  |
| O=C(O)CC(Cc1ccccc1)C(=O)Nc1ccc([N+](=O)[O-])cc1 (stereo unspecified) | -0.203% |  |
| CN(C(=O)CSc1nnc(-c2n[nH]c3ccccc23)o1)c1ccccc1 | -2.11% |  |
| Cc1ccc(NC(=S)Nc2ncccc2C)c(C)c1 |  | 17.8 µM (active) |
| NC(=O)c1ccccc1N=Cc1ccc2ccccc2c1 | -0.382% |  |
